Experimental data published in PubChem BioAssay (Tox21).
Inconclusive results are not listed. Where a call stands in place of a potency, no number is given. Activity calls are given as the source filed them. Calls come from the whole dose curve; as a rule, active = well fitted activation curve with a large enough effect in the signal ratio in the repeat runs (not every such curve was filed as active); inconclusive = weak or mixed curves, or effect the other way; inactive = flat fitted curve, though single readings scatter; the % refers to the signal ratio.

biological target: Estrogen receptor beta (Homo sapiens) (UniProt Q92731); test: qHTS assay to identify small molecule agonists of the estrogen receptor beta (ER-beta) signaling pathway (AID 1259377); conditions: ER-beta-UAS-bla HEK293T, beta-lactamase FRET ratio, 16 h; series mostly up to 92.4 µM
Text: U.S. Tox21 Program National Center for Advancing Translational Sciences [NCATS] NIH Chemical Genomics Center [NCGC] U.S. Environmental Protection Agency [EPA] National Institutes of Environmental Health Sciences [NIEHS] National Toxicology Program [NTP] U.S. Food and Drug Administration [FDA] Tox21 Assay Overview: Estrogen receptor (ER), a nuclear hormone receptor, plays an important role in development, metabolic homeostasis and reproduction. Two subtypes of ER, ER-alpha and ER-beta, have similar expression patterns with some uniqueness in both types. Endocrine disrupting chemicals (EDCs) and their interactions with steroid hormone receptors like ER causes disruption of normal endocrine function. To identify the compounds that activate ER signaling, an ER beta-UAS-bla GripTite cell line (Life technologies, Madison, WI, USA) containing a beta-lactamase reporter gene under the control of an Upstream Activator Sequence (UAS) was used to screen Tox21 10K compound library.
Tox21 Assay Protocol Summary: ER-beta-UAS-bla HEK293T cells were dispensed at 2,000 cells/5 uL of assay medium containing 2% charcoal stripped FBS per well into black wall/clear-bottom 1536-well plates using a Multidrop Combi (ThermoFisher Scientific, Waltham, MA) dispenser. After the assay plates were incubated at a 37C and 5% CO2 for 6 hr, 23 nL of compounds dissolved in DMSO, positive controls or DMSO only was transferred to the assay plate by a Pintool station (Kalypsys, San Diego, CA). The plates were incubated at 37C and 5% CO2 for 16 hr. Then 1 uL of LiveBLAzerTM B/G FRET substrate was added using a BioRAPTR FRD (Flying Reagent Dispenser, Aurora Discovery, San Diego, CA). After the plates were incubated at room temperature for 2 hours, fluorescence intensity was measured by an Envision plate reader (PerkinElmer, Shelton, CT).

Sequence of Estrogen receptor beta (Homo sapiens) (Q92731 whole entry, looked up): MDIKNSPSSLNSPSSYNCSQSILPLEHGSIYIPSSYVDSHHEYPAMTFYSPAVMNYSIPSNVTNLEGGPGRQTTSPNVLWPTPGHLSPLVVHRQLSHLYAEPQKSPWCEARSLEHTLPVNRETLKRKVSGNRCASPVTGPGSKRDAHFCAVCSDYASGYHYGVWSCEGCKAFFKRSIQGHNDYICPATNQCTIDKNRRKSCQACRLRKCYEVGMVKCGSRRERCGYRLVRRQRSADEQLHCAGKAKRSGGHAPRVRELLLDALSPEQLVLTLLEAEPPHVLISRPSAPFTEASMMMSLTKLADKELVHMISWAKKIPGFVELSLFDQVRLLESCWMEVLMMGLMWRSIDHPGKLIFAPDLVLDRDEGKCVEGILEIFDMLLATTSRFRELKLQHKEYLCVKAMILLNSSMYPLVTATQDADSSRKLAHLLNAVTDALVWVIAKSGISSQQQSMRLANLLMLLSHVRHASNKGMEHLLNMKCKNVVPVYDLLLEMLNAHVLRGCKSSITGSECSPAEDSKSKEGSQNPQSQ

Row | Compound | Potency | activation
1 | CCN(CC)CCNC(C(=O)OCCC(C)C)c1ccccc1 (stereo not given) | inactive | 
2 | S=C(S)NCCNC(=S)S | inactive | 
3 | O=C(O)COC(=O)Cc1ccccc1Nc1c(Cl)cccc1Cl | inactive | 
4 | CCCCOC(=O)c1ccccc1C(=O)OCC(CC)CCCC (stereo not given) | inactive | 
5 | CCN1CCC[C@H]1CNC(=O)c1c(OC)ccc(Br)c1OC | inactive | 
6 | CCN(CC)CCOC(=O)C1(c2ccccc2)CCCC1 | inactive | 
7 | CN1CCC(=C2c3ccccc3C=Cc3ccccc32)CC1 | inactive | 
8 | COC(=O)CSc1cc(N=c2sc(=O)n3n2CCCC3)c(F)cc1Cl | inactive | 
9 | O=C1CCCCCO1 | inactive | 
10 | Cc1nc2ccccc2n1Cc1ccc(Cl)cc1 | inactive | 
11 | SC1CCCC1 | inactive | 
12 | CC(=O)[C@@]1(O)CC[C@H]2[C@@H]3C[C@H](C)C4=CC(=O)CC[C@]4(C)[C@H]3CC[C@@]21C | inactive | 
13 | CCCc1ccccc1 | inactive | 
14 | Cc1ccc(C(N)=O)cc1N | inactive | 
15 | Cc1ccc(C(=O)C(C)CN2CCCCC2)cc1 (stereo not given) | inactive | 
16 | CC(=O)SCc1ccco1 | inactive | 
17 | O=C1Nc2cc(Cl)ccc2Oc2ccccc21 | inactive | 
18 | CCCCCCCCCCCCCCCCCBr |  | -3.04% [at 19 µM] (inactive)
19 | C=CCCCCCC | inactive | 
20 | Cc1c(Cn2ccnc2)c2ccccc2n1CCC(=O)O | inactive | 

Row | Compound | Potency | activation
21 | O=C(O)c1cn(C2CC2)c2cc(Cl)c(F)cc2c1=O | inactive | 
22 | CCCCOc1ccc(CC(=O)NO)cc1 | inactive | 
23 | OCCC1CCCCN1 (stereo not given) | inactive | 
24 | COCCCCCCCCOCCC[Si](C)(O[Si](C)(C)C)O[Si](C)(C)C | inactive | 
25 | CCc1nn(C2CCCCC2)c2cc(C3(C#N)CCC(C(=O)O)CC3)ccc12 (stereo not given) | inactive | 
26 | O=C1[C@H](CC[C@H](O)c2ccc(F)cc2)[C@@H](c2ccc(O)cc2)N1c1ccc(F)cc1 | inactive | 
27 | O=C=NC1CCC(CC2CCC(N=C=O)CC2)CC1 (stereo not given) | inactive | 
28 | CNS(=O)(=O)Cc1ccc2[nH]cc(CCN(C)C)c2c1 | inactive | 
29 | O=C(O)/C=C/c1cnc[nH]1 | inactive | 
30 | CCN(CC)C(C)=O | inactive | 
31 | CC[C@H](C)[C@@H](C(=O)O)n1sc2ccccc2c1=O | inactive | 
32 | O=CNc1ccccc1 | inactive | 
33 | CCOC(=O)CC(C)C | inactive | 
34 | CC(C)(C)C(=O)OCOP(=O)(COCCn1cnc2c(N)ncnc21)OCOC(=O)C(C)(C)C | inactive | 
35 | C#CCOC(=O)[C@@H](C)Oc1ccc(Oc2ncc(Cl)cc2F)cc1 | inactive | 
36 | COC(=O)C(C)=O | inactive | 
37 | OC(CCN1CCCCC1)(c1ccccc1)C1CCCCC1 (stereo not given) | inactive | 
38 | CCOC(=O)[C@H](CCc1ccccc1)N[C@H]1CCc2ccccc2N(CC(=O)O)C1=O | inactive | 
39 | C=CC(=O)OCC(C)OCC(C)OCC(C)OC(=O)C=C (stereo not given) | inactive | 
40 | CCOc1cc(OCC)c(C(=O)CCC(=O)O)cc1OCC | inactive | 
